Reference: PubChem BioAssay AID504387 (National Center for Advancing Translational Sciences (NCATS), 2011)
Calls of active or inactive are those of the source. The rule behind the calls is not given here.

Biological target: Thyrotropin receptor (Homo sapiens) (UniProt P16473)
Experiment: Concentration-response assay for antagonists of the thyroid stimulating hormone receptor: ELISA activity detection
Details: HEK293-TSHR, TSH-induced cAMP, ELISA chemiluminescence
Source text: TSH is an alpha/beta heterodimeric glycoprotein hormone secreted from the anterior pituitary gland which belongs to the glycoprotein hormone family. The actions of TSH are mediated by a seven-transmembrane receptor, which upon TSH binding couples preferentially to the G-alpha (s) protein (Gs), resulting in activation of adenylate cyclase and increase in cyclic adenosine 3', 5' monophosphate (cAMP). The TSH receptor (THSR) is mainly expressed in thyroid follicular cells and regulates their growth and function. This cell based assay was conducted on a TSHR transfected HEK 293 cell line, measuring cAMP stimulation using antibody-based Homogeneous Time Resolved Fluorescence (HTRF). Our goal is to identify small molecules that will inhibit (antagonize) the thyroid-stimulating hormone receptor (TSHR), a member of the 7 transmembrane-spanning receptor (7TMR) family of cell surface receptors. TSHR-mediated hyperthyroidism is important in thyroid pathology. The development of small molecule antagonists of TSHR may lead to therapeutic approaches for TSHR-mediated hyperthyroidism caused by constitutively activating mutations or stimulating auto-antibodies associated with Graves' disease. Graves' disease is the leading cause of hyperthyroidism and is caused by autoantibodies that stimulate TSHR (TsAbs) causing thyroid growth and unregulated overproduction of thyroid hormones and existing treatments have liabilities (agranulocytosis). In addition, TSHRs are known to be expressed in multiple extrathyroidal tissues including bone, brain, kidney, testis, fat and cells of the immune system but the role of the TSHR in these tissues is not clear. Therefore, TSHR antagonists/inverse agonists could be used as probes of extrathyroidal TSHR function. Finally, TSHR inverse agonists, which are a subclass of antagonists that inhibit agonist-independent (or basal or constitutive) TSHR signaling, could be used to inhibit TSH-independent signaling in patients with recurrent or metastatic thyroid cancer who are receiving thyroid hormone to suppress TSH. A confirmatory assay of TSHR antagonists was conducted on a HEK 293 cell line stably expressing the TSHR, using an orthogonal detection technology to measure cAMP stimulation: an ELISA based cAMP competition assay using cAMP-Screen Direct System (Applied Biosystems, Foster City, CA).
Transiently transfected HEK-EM 293 cells or cells stably expressing TSHRs were seeded into 96-well plates at a density of 7 x10^4 cells per well in DMEM containing 10% FBS. Cells were cultured for 24 h before incubation for 20 min in HBSS/10 mM HEPES (pH 7.4). To determine the effect of the compound on TSH induced TSHR activity, cells were incubated for 20 min with the compound in HBSS/HEPES without IBMX and subsequently for 40 min with bovine TSH (Sigma) and the compound in HBSS/HEPES supplemented with 1 mM IBMX at 37 C. The levels of cAMP in cells incubated in HBSS/HEPES without IBMX were subtracted in all experiments. After aspiration of the incubation medium, cells were lysed using lysis buffer of the cAMP-Screen Direct system (Applied Biosystems, Foster City, CA). The cAMP content of the cell lysate was determined using the method described in the manufacturer's protocol. The chemiluminescence signal was measured in a VICTOR3 V 1420 multilabel counter (PerkinElmer, Norwalk, CT). The potencies (EC50 and IC50) of the ligands were obtained from dose-response curves by data analysis with GraphPad Prism 4 for Windows.

Sequence of Thyrotropin receptor (Homo sapiens) (P16473 whole entry, looked up): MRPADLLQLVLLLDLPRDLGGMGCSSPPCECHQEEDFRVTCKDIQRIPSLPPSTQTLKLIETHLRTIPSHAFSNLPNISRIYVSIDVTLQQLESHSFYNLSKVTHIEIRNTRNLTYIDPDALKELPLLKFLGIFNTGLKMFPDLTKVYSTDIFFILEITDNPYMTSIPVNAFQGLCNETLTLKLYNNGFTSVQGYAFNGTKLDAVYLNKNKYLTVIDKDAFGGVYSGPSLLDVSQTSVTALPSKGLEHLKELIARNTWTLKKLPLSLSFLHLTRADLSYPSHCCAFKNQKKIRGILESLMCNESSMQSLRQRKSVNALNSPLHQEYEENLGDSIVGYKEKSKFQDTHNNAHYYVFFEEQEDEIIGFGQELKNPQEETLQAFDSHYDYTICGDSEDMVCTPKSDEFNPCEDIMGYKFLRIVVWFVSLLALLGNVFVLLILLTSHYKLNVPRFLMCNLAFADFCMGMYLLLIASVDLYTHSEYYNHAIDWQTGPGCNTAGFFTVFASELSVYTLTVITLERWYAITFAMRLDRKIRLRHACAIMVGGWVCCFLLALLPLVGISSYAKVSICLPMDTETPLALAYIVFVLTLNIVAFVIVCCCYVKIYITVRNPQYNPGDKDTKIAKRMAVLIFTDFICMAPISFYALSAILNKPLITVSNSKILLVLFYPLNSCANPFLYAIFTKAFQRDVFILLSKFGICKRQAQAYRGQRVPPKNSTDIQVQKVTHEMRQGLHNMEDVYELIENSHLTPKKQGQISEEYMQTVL

| Compound | IC50 | outcome |
| --- | --- | --- |
| COc1ccc(C2Nc3ccccc3C(=O)N2Cc2ccc(C)o2)cc1COc1c(C)cccc1C (stereo unspecified) | 2.3 µM (active) |  |
| CCc1cccc(CC)c1OCc1cc(C2Nc3ccccc3C(=O)N2Cc2ccco2)ccc1OC (stereo unspecified) | 22.3 µM (active) |  |
| COc1ccc(C2Nc3ccccc3C(=O)N2Cc2ccco2)cc1COc1ccccc1C (stereo unspecified) |  | inactive |
| COc1ccc(C2Nc3ccccc3C(=O)N2Cc2ccco2)cc1CSc1c(C)cccc1C (stereo unspecified) | 9.9 µM (active) |  |
| COc1ccc(C2Nc3ccccc3C(=O)N2Cc2cccnc2)cc1COc1c(C)cccc1C (stereo unspecified) | 3.5 µM (active) |  |
| Cc1cccc(C)c1OCc1cccc(C2Nc3ccccc3C(=O)N2Cc2ccco2)c1 (stereo unspecified) | 1.9 µM (active) |  |
| COc1ccc(C2Nc3ccccc3C(=O)N2Cc2ccccc2)cc1COc1c(C)cccc1C (stereo unspecified) |  | inactive |
| COc1ccc(C2Nc3ccccc3C(=O)N2Cc2ccco2)cc1COc1c(C)cc(NC(C)=O)cc1C (stereo unspecified) | 2.3 µM (active) |  |
| COc1ccc(C2Nc3ccccc3C(=O)N2Cc2cccs2)cc1COc1c(C)cccc1C (stereo unspecified) | 1 µM (active) |  |
| COc1ccc(C2Nc3ccccc3C(=O)N2Cc2ccccn2)cc1COc1c(C)cccc1C (stereo unspecified) |  | inactive |
| COc1ccc(C2Nc3cccc(O)c3C(=O)N2Cc2ccco2)cc1COc1c(C)cc(NC(C)=O)cc1C (stereo unspecified) |  | inactive |
